Shown are actives, neighbours in structure and some others; about 3.9% of the full set was active somewhere.
BoNT-A LC inh2 = inhibitors of Botulinum neurotoxin A light chain protease; multiplex microsphere protease substrate cleavage, flow cytometry; 360,000 compounds, 0.17% hits; inhibition, % at 10 µM; also: plate controls were buffer without enzyme for full effect and enzyme alone for no effect
CCHF vOTU inh = blocks the CCHF virus ovarian tumor domain protease | inhibition, % at 11.5 µM | CCHFV vOTU protease, Pep-AMC fluorescence | 370,000 compounds, 0.55% hits; in the data active = inhibition above about 30%; also: 0% = vehicle wells with enzyme and 100% = no enzyme wells
Anthrax LF prot = blocks Bacillus anthracis lethal factor protease; P15917; multiplex microsphere protease cleavage assay, LF; inhibition, % at 10 µM; 360,000 compounds, 0.12% hits; also: plate controls were buffer without enzyme for full effect and enzyme alone for no effect
Target sequence (P15917 whole entry, looked up): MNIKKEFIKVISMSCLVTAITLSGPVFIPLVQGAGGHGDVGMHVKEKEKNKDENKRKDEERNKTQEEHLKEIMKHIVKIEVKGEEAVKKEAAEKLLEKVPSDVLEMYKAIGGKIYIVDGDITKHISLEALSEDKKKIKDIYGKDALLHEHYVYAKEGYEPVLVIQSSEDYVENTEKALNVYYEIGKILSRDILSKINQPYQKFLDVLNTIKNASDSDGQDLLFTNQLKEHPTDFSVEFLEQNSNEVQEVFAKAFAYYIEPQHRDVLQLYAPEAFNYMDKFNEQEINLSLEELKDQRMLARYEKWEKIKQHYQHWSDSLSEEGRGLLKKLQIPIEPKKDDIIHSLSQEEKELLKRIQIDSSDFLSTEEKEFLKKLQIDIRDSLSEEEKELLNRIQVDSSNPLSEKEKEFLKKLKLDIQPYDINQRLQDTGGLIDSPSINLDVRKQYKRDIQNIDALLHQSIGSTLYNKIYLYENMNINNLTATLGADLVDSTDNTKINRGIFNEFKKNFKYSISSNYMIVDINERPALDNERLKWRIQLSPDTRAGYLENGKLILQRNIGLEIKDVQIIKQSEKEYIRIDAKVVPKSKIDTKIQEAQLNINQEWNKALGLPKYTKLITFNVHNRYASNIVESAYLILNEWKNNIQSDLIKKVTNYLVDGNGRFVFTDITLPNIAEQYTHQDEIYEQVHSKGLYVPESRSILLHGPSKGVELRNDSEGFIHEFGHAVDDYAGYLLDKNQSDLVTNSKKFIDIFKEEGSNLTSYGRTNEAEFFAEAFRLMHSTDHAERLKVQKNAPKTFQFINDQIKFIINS
Bead autofluor = compound fluorescence in toxin protease inhibitor counterscreen; compound autofluorescence counterscreen, microsphere flow cytometry; active compounds read high; fluorescence intensity (concentration not given with the values); AID 624483; 360,000 compounds, 3.1% hits; in the data active = fluorescence intensity above about 16000; inconclusive = no clear call, values can overlap the other calls
3CLpro inhibitor = SARS-CoV 3CLpro protease inhibition; P0C6X7; recombinant SARS-CoV 3CLpro, quenched FRET peptide cleavage; inhibition, % at 6 µM; 290,000 compounds, 0.14% hits; AID 1706; in the data active = inhibition above about 12%
BoNT F protease = inhibitors of Botulinum neurotoxin F light chain protease; Multiplex microsphere protease cleavage assay, flow cytometry; inhibition, % at 10 µM; 360,000 compounds, 0.22% hits; AID 588497; in the data active = inhibition above about 35%, passing the limit was not always enough; inconclusive = no clear call, values can overlap the other calls; also: plate controls were buffer without enzyme for full effect and enzyme alone for no effect
The depositor's hits bear a star; ? = inconclusive; nt = no result shown. Rule as the data show it, unless noted: active = inhibition above about 30%; inconclusive = no clear call, values can overlap the other calls; inactive = below that.

SMILES	BoNT-A LC inh2	CCHF vOTU inh	Anthrax LF prot	Bead autofluor	3CLpro inhibitor	BoNT F protease
CCOC(=O)N1CCN(c2ncnc3c2oc2nc(C(C)C)c4c(c23)CCC4)CC1	3.7	8.7	-5.3	20792*	5.1	4.3
O=C(COc1ccccc1F)Nc1nnc(-c2ccncc2)s1	0.9	-7.2	-1.7	5917	-4.1	-2.2
COC(=O)[C@]12C[C@H](CC(=O)NCc3ccc(OC)c(OC)c3)C(=O)N(CCc3ccc(OC)c(OC)c3)C1=C[C@H](C1CCCC1)O[C@@H]2C	nt	4.8	nt	nt	nt	nt
Clc1cccc(OCc2nnc(-c3ccccc3Br)o2)c1	0.8	13.3	2.6	3487	-4.1	-6.1
CCc1ccc(C(=O)c2oc3nc(C)cc(C)c3c2N)cc1	-2.6	-7.2	-5.0	20259*	0.4	-3.4
CC(Oc1ccccc1F)C(=O)/C=C/N(C)C (stereo unspecified)	0.4	nt	-0.7	9965	7.6	-4.1
CC(C)n1nnnc1C1(C)CCCCC(=O)N1Cc1cccc(C(F)(F)F)c1 (stereo unspecified)	nt	0.6	nt	nt	nt	nt
Cc1ccc(CNc2nc(C)nc3sc4c(c23)CCC4)cc1	?	-5.5	-1.2	17440*	-2.4	-3.9
COc1ccc([C@H]2OC(=O)C[C@H]2C(=O)N2CCN(C(=O)C3CCCO3)CC2)cc1OC (stereo partly specified)	nt	1.5	nt	nt	nt	nt
O=C(NCCc1ccccc1)c1cnc(Cl)c(Cl)c1	-0.2	8.0	35.3*	2953	-0.8	5.0
COc1cc(C(=O)NCC(=O)OCc2ccccc2Cl)cc(OC)c1OC	-0.2	0.2	6.8	4527	0.8	-4.8
C#CCNC(=O)C[C@H]1C[C@@]2(C(=O)OC)C(=C[C@H](C(C)C)O[C@@H]2C2CC2)N(CCc2ccc(OC)c(OC)c2)C1=O	nt	-0.2	nt	nt	nt	nt
CCOC(=O)N1CCN(C(=O)CN(C2CCCCC2)S(=O)(=O)c2ccc(Cl)cc2)CC1	1.3	11.2	-0.7	22589*	-2.6	1.2
CCN(CC)C(c1ccc(C)cc1)c1nnnn1C1CCCCC1 (stereo unspecified)	-0.2	7.1	-6.9	10419	-2.5	2.7
N#Cc1nc(-c2ccc(Cl)cc2)oc1NCc1cccc2c1OCO2	1.2	-2.9	-0.7	19143*	2.7	-1.8
O=C(CSc1nnc(-c2ccccc2)n1-c1ccc(Cl)cc1)NN=Cc1c[nH]c2ccccc12	nt	8.1	nt	nt	nt	nt
CCOC(=O)c1ccc(NS(=O)(=O)c2cc(-c3nnnn3CC)ccc2OC)cc1	?	-0.5	-1.7	19076*	0.6	0.3
COC(=O)c1cccnc1N1CCN(c2ccccc2F)CC1	?	7.9	-3.7	23700*	-2.1	-0.5
c1ccc(Cn2ccc3ccc(-c4ccc5ccn(Cc6ccc(-c7ccccc7)cc6)c5c4)cc32)cc1	nt	8.7	nt	nt	nt	nt
COC(=O)C1=C(C)N(Cc2ccccc2C(F)(F)F)C(=NCC2CC2)NC1c1ccc(C(F)(F)F)cc1 (stereo unspecified)	nt	14.3	nt	nt	nt	nt
COc1ccc(NC(=O)Nc2ccccc2OC)cc1	-1.1	0.5	-0.9	8262	3.6	-10.1
Cc1ccc(S(=O)(=O)NCCNC(=O)C2CCCNC2=O)cc1 (stereo unspecified)	-1.2	10.9	-0.8	4364	-6.0	?
Cc1ccc(Cn2nnc3c2-c2ccccc2S(=O)(=O)N(C(C)(C)C)C3)cc1	nt	0.2	nt	nt	nt	nt
Nc1c(S(=O)(=O)c2ccccc2)c2nc3ccccc3nc2n1/N=C/c1ccco1	?	-20.9	-0.2	19798*	-0.3	-1.0
Cc1cc(C(F)F)n2nc(C(=O)Nc3ccccc3Br)nc2n1	0.5	0.9	-3.7	20530*	2.9	-0.3
SMILES	BoNT-A LC inh2	CCHF vOTU inh	Anthrax LF prot	Bead autofluor	3CLpro inhibitor	BoNT F protease
COc1cc2nc(/C=C/c3cc(OC)c(OC)c(OC)c3)sc2cc1SC	54.3*	-5.5	21.3	3237	5.9	12.7
Cc1ccccc1NC(=S)N(C)C1(c2ccccc2Cl)CCCCC1=O (stereo unspecified)	1.8	-7.8	-0.6	23061*	-2.3	0.1
O=C(N[C@@H](Cc1ccccc1)C(=O)N1CCC2CCN(S(=O)(=O)c3ccccc3)CC21)[C@@H]1CCCN1 (stereo partly specified)	nt	1.8	nt	nt	nt	nt
CN1CCN(C(=O)c2cc([N+](=O)[O-])cc([N+](=O)[O-])c2)CC1	-5.1	4.0	2.4	3260	2.7	2.8
C#CCN1CC(COc2ccccc2)Oc2cccc(Oc3ccc(C(C)C)cc3)c2S1(=O)=O (stereo unspecified)	nt	3.8	nt	nt	nt	nt
Cc1nn(-c2cc(N3CCCCCC3)ccc2[N+](=O)[O-])c(=O)c2ccccc12	?	1.3	1.2	23118*	-2.3	-1.6
COc1ccc(C2=NOC(C(=O)N3CCOCC3)C2)cc1OC (stereo unspecified)	-5.0	-7.7	-0.2	23787*	4.9	-5.3
O=C(c1cc2c(=O)n3ccccc3nc2s1)N1CCOCC1	-3.4	-85.2	0.3	21556*	-8.5	-3.5

Source: PubChem (several laboratories)
